FAS TE block = inhibitors of human fatty acid synthase thioesterase domain | AID 602261 | 0.67% of 360,000 active | inhibition, % at 15 µM | recombinant FAS-TE, OMFH fluorogenic substrate, fluorescence endpoint;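 active means compounds whose normalised, plate-corrected inhibition of enzyme fluorescence in the single-dose primary screen is 50% or more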
Neddylation inh = blocks human cullin neddylation. TR-FRET cullin neddylation, biochemical. calls only at 25 µM. 0.58% of 360,000 active. AID 651699; in the data active means inhibition above about 36%
Target sequence (P61081 whole entry, looked up): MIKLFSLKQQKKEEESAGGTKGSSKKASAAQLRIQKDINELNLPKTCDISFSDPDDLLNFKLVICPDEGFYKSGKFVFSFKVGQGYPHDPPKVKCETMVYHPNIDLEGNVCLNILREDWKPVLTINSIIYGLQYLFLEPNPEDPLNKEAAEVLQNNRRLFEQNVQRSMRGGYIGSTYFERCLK
Target sequence (Q13564 whole entry, looked up): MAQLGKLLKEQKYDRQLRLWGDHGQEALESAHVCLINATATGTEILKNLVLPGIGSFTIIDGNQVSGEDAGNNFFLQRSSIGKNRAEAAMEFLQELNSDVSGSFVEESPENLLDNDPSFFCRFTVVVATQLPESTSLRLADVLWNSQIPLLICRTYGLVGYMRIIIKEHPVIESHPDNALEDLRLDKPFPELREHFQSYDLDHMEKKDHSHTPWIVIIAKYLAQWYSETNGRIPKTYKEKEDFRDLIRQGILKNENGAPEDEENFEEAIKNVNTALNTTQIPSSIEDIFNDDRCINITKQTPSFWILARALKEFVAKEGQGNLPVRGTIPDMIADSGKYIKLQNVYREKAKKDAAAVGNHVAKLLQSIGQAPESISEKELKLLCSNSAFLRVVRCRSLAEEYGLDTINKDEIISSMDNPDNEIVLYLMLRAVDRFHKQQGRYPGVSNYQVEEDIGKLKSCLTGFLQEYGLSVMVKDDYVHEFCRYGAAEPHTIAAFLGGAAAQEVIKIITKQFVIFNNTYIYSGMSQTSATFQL
PfG6PD inh = PfG6PD (Plasmodium falciparum) enzyme inhibition | AID 504690 | inhibition, % at 20 µM | PfGluPho enzyme, NADPH resazurin-diaphorase fluorescence | 0.78% of 350,000 active;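 active means inhibition reaching at least a set limit at 20 µM in the primary screen, cut at about 59% in these data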
KLK7 zymogen act = proKLK7 (human) activation, primary screen; P49862; 0.9% of 370,000 active; activation, % at 7 µM; purified proKLK7, EDANS-DABCYL substrate fluorescence; 100% is mature enzyme control, 0% vehicle; AID 652039;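 active means activation above the mean of all tested compounds plus 3 SD, computed per campaign excluding outliers beyond control limits, cut at about 13% in these data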
Neddyl conf = confirmation of human cullin neddylation inhibitors. shares compounds with Neddylation inh. TR-FRET cullin neddylation biochemical assay. calls only at 25 µM. 13% of 1,800 active; in the data active means inhibition above about 40%;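 further: neddylation substrate is the cullin 1 ring ligase complex with SKP2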
Of the large screens only hits and unclear results are named; the others gave an inactive call (follow-up assays come after a bar, where shown). A selection: hits, their analogues and other compounds. The true share with any hit is near 2.7%.

CC(C)Cc1csc(NC(=O)c2ccc(Cl)cc2)c1C(=O)O	Neddylation inh active | Neddyl conf inactive
CC/C(=N\Nc1ccnc2cc(Cl)ccc12)c1ccc(O)cc1	Neddylation inh active | Neddyl conf inactive
COc1ccc(C#Cc2ccc3c(c2)[C@H]2[C@H](CCN2S(=O)(=O)c2ccccc2F)[C@H](CO)N3C)cc1	none (no result: FAS TE block, Neddylation inh, PfG6PD inh)
Cc1ccc(-n2c(COc3ccccc3)nnc2SCC(=O)Nc2ccccc2-c2ccccc2)cc1	none (no result: FAS TE block, Neddylation inh, PfG6PD inh)
Cc1ccc2[nH]c(=O)c(C3=NN(C(=O)CCC(=O)O)C(c4cccs4)C3)c(-c3ccccc3)c2c1 (stereo unspecified)	Neddylation inh active | Neddyl conf inactive
CCc1ccc(NC2=CC(=O)C(=O)c3ccccc32)cc1	none
CC(C)(C)OC(=O)NCCCc1ccc2c(c1)[C@]1(CCC[C@@H](OCc3ccccc3)[C@@H]1NC(=O)CCc1ccccc1)C(=O)N2Cc1ccccc1	none (no result: FAS TE block, Neddylation inh, PfG6PD inh)
COCCn1c(C)cc(/C=N/NC(=O)c2cc3ccccc3cc2O)c1C	Neddylation inh active (not shown: KLK7 zymogen act)
O=C(NC1CCCCN(Cc2ccc(OC(F)(F)F)cc2)C1=O)c1cccc(C(F)(F)F)c1 (stereo unspecified)	none (no result: FAS TE block, Neddylation inh, PfG6PD inh)
O=C([C@@H]1C[C@H]1c1ccccc1)N1CC[C@H]2[C@H](CCCN2Cc2ccccc2)C1	none (no result: FAS TE block, Neddylation inh, PfG6PD inh)
COc1ccc(OC)c(C2=Nn3c(nnc3-c3ccncc3)SC2)c1	none
COc1ccc(-c2oc3ccc(-c4ccc5c(c4)OCO5)cc3c2C#CC2(O)CCCCC2)cc1	none
Cn1cnc([N+](=O)[O-])c1S(=O)(=O)Oc1ccc(Cl)cc1	FAS TE block 52
COC(=O)c1ccc(NS(=O)(=O)c2cccc3cccnc23)cc1	none
CN1CCN(c2ccccc2NC(=O)c2cc3c(s2)-c2ccccc2OC3)CC1	none
COc1ccc(/C=N/NC(=O)c2ccncc2)c(OC)c1	none
CNC(=O)COC(=O)c1cc(-c2ccco2)nc2ccccc12	KLK7 zymogen act 130 (not shown: Neddylation inh)
CCCCCCCCN1C(=O)[C@@H](CC(=O)N2CCCCC2)C[C@@]2(C(=O)OC)C1=C[C@H](C(C)C)O[C@@H]2C1CC1	none (no result: FAS TE block, Neddylation inh, PfG6PD inh)
COC(=O)C[C@@H]1CC[C@H]2[C@H](COc3ccc(NC(=O)c4cccc(C(F)(F)F)c4)cc3C(=O)N2C)O1	none (no result: FAS TE block, Neddylation inh, PfG6PD inh)
FC(F)(F)c1cccc(-c2ccn3ncnc3n2)c1	Neddylation inh active | Neddyl conf inactive
N#CC1=C(N)Oc2cc3ccccc3cc2C1c1cccnc1 (stereo unspecified)	none
O=C(N/N=C/c1ccccn1)c1cc(-c2ccc(Br)cc2)nc2ccccc12	Neddylation inh active
Cc1ccc(S(=O)(=O)N2CCC(=O)N([C@H](COCc3ccc(C(F)(F)F)cc3)C(C)C)CC2)cc1	none (no result: PfG6PD inh)
CCCc1c(C(=O)N/N=C/c2ccc(OC)c(OCc3ccccc3)c2)nnn1-c1nonc1N	Neddylation inh active | Neddyl conf inactive
CCCc1c(C(=O)N/N=C/c2c(OC)ccc3ccccc23)nnn1-c1nonc1N	Neddylation inh active | Neddyl conf inactive
CC(CCC(C)C(C)(C)C)[C@@H]1CC[C@H]2C3C[C@H](OS(O)(=S)=S)[C@H]4C[C@H](OS(O)(=S)=S)[C@@H](OS(O)(=S)=S)C[C@]4(C)[C@H]3CC[C@]12C (stereo partly specified) (tested in a mixture with another compound)	FAS TE block 81 (no result: KLK7 zymogen act)
O=C(c1cnn2c(C(F)F)cc(-c3ccccc3)nc12)N1CCc2ccccc2C1	Neddylation inh active | Neddyl conf inactive
Cc1cc(C)nc(-n2nc(C)c3c(C(=O)O)cc(-c4cccc(Br)c4)nc32)n1	Neddylation inh active | Neddyl conf inactive
CCOC(=O)[C@@]12CCCC=C1N(CCc1ccc(Cl)cc1)C(=O)[C@H]2CC(=O)N1CCCC1	none (no result: FAS TE block, Neddylation inh, PfG6PD inh)
COC(=O)COc1ccc2oc(=O)cc(-c3cc4cccc(OC)c4o3)c2c1	Neddylation inh active | Neddyl conf inactive
CCCCN(CC)CCCNC(=O)c1cc2c(-c3ccc(OC)c(OC)c3)nn(C)c2s1	Neddylation inh active | Neddyl conf inactive
COCCCNC(=S)N(CCO)Cc1cc2cc3c(cc2[nH]c1=O)OCO3	Neddylation inh active | Neddyl conf inactive
O=c1c(Cl)c(N/N=C/c2ccc(Cl)cc2)cnn1-c1ccccc1	Neddylation inh active | Neddyl conf inactive
C[C@@H]1/C=C/CC(=O)N[C@H](c2cccc(Br)c2)[C@H](C)/C=C/CC(=O)N[C@@H]1c1cccc(Br)c1	none (no result: FAS TE block, Neddylation inh, PfG6PD inh)
Cc1ccc(-c2c(C(=O)N/N=C/c3c[nH]c4ccccc34)nnn2-c2nonc2N)cc1	Neddylation inh active | Neddyl conf inactive
COc1ccc(Nc2nnc(-c3ccc(C)cc3)c3ccccc23)cc1C(=O)N1CCCCC1	Neddylation inh active | Neddyl conf inactive
COc1cccc(NC(=S)N/N=C2\CC(C)(C)Oc3ccc(O)cc32)c1	Neddylation inh active | Neddyl conf inactive
